Experimental data as given in PubChem BioAssay (Tox21).
Values joined by “and” are separate entries in the source; they are usually repeats but may differ in a detail not shown here. Equal entries are not always repeated. Records with an inconclusive call do not appear. A call without a number means that no potency is given here. Some compounds were tested as several samples or in several runs, with calls that do not always agree. Active and inactive are the calls of the source. Unless noted, calls come from the whole dose curve.

Experiment: qHTS assay to identify small molecule agonists of the endoplasmic reticulum stress response signaling pathway (AID 1159516; active = well fitted activation curve with a large enough effect in the signal ratio in the repeat runs, not every such curve was filed as active; the % refers to the signal ratio)
Settings: ESRE-bla HeLa, ER stress beta-lactamase reporter, 5 h; series mostly up to 61 µM; activation: at the top concentration
Method in brief: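 CellSensor ESRE-bla HeLa cells, carrying a beta-lactamase reporter driven by the ER stress response element, were plated overnight and exposed to compounds for 5 hr at 37 C. Reporter activity was read as FRET substrate fluorescence after 2 hr at room temperature.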

SMILES	Potency	activation
CCCCOCCOC(C)=O	inactive	–
CCOP(=S)(OCC)OP(=S)(OCC)OCC	inactive	–
COc1ccc(C=O)cc1OC	inactive	–
CC(C)(C#N)N=NC(C)(C)C#N	inactive	–
CC1CC(=O)O1 (stereo not drawn)	inactive	–
CS(=O)(=O)NC(=O)c1cc(Oc2ccc(C(F)(F)F)cc2Cl)ccc1[N+](=O)[O-]	inactive	–
CC(C)(c1ccc(OCC2CO2)cc1)c1ccc(OCC2CO2)cc1 (stereo not drawn)	–	-7.96% (inactive)
[CH3][Sn]([Cl])([Cl])[Cl]	inactive	–
CCOP(=O)(OCC)OCC	inactive	–
COP(=S)(OC)SCn1nnc2ccccc2c1=O	inactive	–
CC1=C(C(=O)Nc2ccccc2)SCCO1	inactive	–
CC[n+]1c(-c2ccccc2)c2cc(N)ccc2c2ccc(N)cc21	inactive	–
O=C(O)CF	inactive	–
CSc1nc(NC(C)C)nc(NC(C)C)n1	inactive	–
CCCCSP(=O)(SCCCC)SCCCC	inactive	–
c1ccc2c(c1)Nc1ccccc1S2	–	-7.48% (inactive)
CC(C)=CC1C(C(=O)OCc2cccc(Oc3ccccc3)c2)C1(C)C (stereo not drawn)	inactive	–
Cc1cc(Cl)ccc1N=CN(C)C	inactive	–
CCCCOC(=O)COC(=O)c1ccccc1C(=O)OCCCC	inactive	–

SMILES	Potency	activation
COC(=O)Nc1nc2ccccc2[nH]1	inactive	–
Clc1ccc(C(Cl)(Cl)Cl)cc1	inactive	–
O=NN1CCOCC1	inactive	–
CC1(C)C(C(=O)OC(C#N)c2cccc(Oc3ccccc3)c2)C1(C)C (stereo not drawn)	–	4.96% (inactive)
C=CC(Cl)CCl (stereo not drawn)	inactive	–
CCC/C=N/O	inactive	–
Clc1cccc(C(Cl)(Cl)Cl)n1	inactive	–
CCCCCCCCCc1ccc(O)cc1	–	7.19% [at 78.8 µM] (inactive)
CC(C)Nc1nc(Cl)nc(NC(C)C)n1	inactive	–
Nc1ccc2ccccc2c1	inactive	–
O=C(O)c1nn(Cc2ccc(Cl)cc2Cl)c2ccccc12	–	-5.93% (inactive)
Nc1ncn[nH]1	inactive	–
CNC(=S)S	inactive	–
O=[N+]([O-])c1ccc(Nc2ccccc2)cc1	–	-4.52% [at 78.8 µM] (inactive)
O=S(=O)(O)C(F)(F)C(F)(F)C(F)(F)C(F)(F)C(F)(F)C(F)(F)C(F)(F)C(F)(F)F	inactive	–
Brc1ccc(Br)cc1	inactive	–
C=C(C)C#N	–	0.816% (inactive)
O=C1CCCO1	inactive	–

Experiment: qHTS assay to identify small molecule agonists of the endoplasmic reticulum stress response signaling pathway - cell viability counter screen (AID 1159517); note: nearly all actives have a fitted effect of over 50% in size; note: potency is the fitted concentration of half-maximal effect
Settings: ESRE-bla HeLa viability, CellTiter-Glo luminescence, 5 h; series mostly up to 61 µM; activity change, negative = cytotoxicity: at the top concentration
Method in brief: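 ESRE-bla HeLa cells, 1,500 per well, seeded overnight then treated with compounds for 5 hr at 37 C. After the beta-lactamase read, viability in the same wells is measured by CellTiter-Glo luminescence after 30 min at room temperature.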

SMILES	Potency	activity change, negative = cytotoxicity
CCCCOCCOC(C)=O	inactive	–
CCOP(=S)(OCC)OP(=S)(OCC)OCC	–	6.33% (inactive)
COc1ccc(C=O)cc1OC	inactive	–
CC(C)(C#N)N=NC(C)(C)C#N	–	-10.5% (inactive)
CC(C)(c1ccc(OCC2CO2)cc1)c1ccc(OCC2CO2)cc1 (stereo not drawn)	inactive	–
[CH3][Sn]([Cl])([Cl])[Cl]	inactive	–
CCOP(=O)(OCC)OCC	inactive	–
COP(=S)(OC)SCn1nnc2ccccc2c1=O	inactive	–
O=C(O)CF	inactive	–
CSc1nc(NC(C)C)nc(NC(C)C)n1	inactive	–
c1ccc2c(c1)Nc1ccccc1S2	–	-27.6% (inactive)
CC(C)=CC1C(C(=O)OCc2cccc(Oc3ccccc3)c2)C1(C)C (stereo not drawn)	inactive	–
Cc1cc(Cl)ccc1N=CN(C)C	–	2.86% (inactive)
CCCCOC(=O)COC(=O)c1ccccc1C(=O)OCCCC	inactive	–
COC(=O)Nc1nc2ccccc2[nH]1	–	7.05% (inactive)
O=NN1CCOCC1	inactive	–
CC1(C)C(C(=O)OC(C#N)c2cccc(Oc3ccccc3)c2)C1(C)C (stereo not drawn)	inactive	–
CCC/C=N/O	inactive	–
Clc1cccc(C(Cl)(Cl)Cl)n1	inactive	–
CC(C)Nc1nc(Cl)nc(NC(C)C)n1	inactive	–
O=C(O)c1nn(Cc2ccc(Cl)cc2Cl)c2ccccc12	–	-15.2% (inactive)
Nc1ncn[nH]1	inactive	–
CNC(=S)S	inactive	–
O=[N+]([O-])c1ccc(Nc2ccccc2)cc1	inactive and 54.9 µM (active)	–
C=C(C)C#N	inactive	–
O=C1CCCO1	inactive	–
